Laboratory results reported in PubChem BioAssay AID1159506 (National Center for Advancing Translational Sciences (NCATS), 2015).
In all, about 59,000 sequences were measured (the read-out: median about -0.00055, lowest 2% from about -2 on). This excerpt belongs to a sample that is enriched for the lowest values.

Test: Identification of proteins required for the processing of the EWS-FLI1 nascent transcript;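 note: robust z of luciferase light less the median z of siRNAs with the same seed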
Details: TC32 Ewing sarcoma NR0B1-luc vs CMV-luc (EWS-FLI1 target promoter against control promoter), 48 h; screened at 20 nM (by protocol)
Method in brief: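 Parallel TC32-NR0B1-luc and TC32-CMV-luc reverse transfections with 20 nM siRNA in RPMI-1640/10% FBS, luciferase measured 48 h later. Seed-adjusted z-scores from normalized, z-score-MAD transformed data; AllStars negative and siGL4 controls on each plate.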

Row | Sequence | seed-corrected z-score
1 | UUGAUAUCCAGCACAUUGC against CORO2B | 1.69
2 | UGGGAGCAAAGCAUAGUCG against PNMA3 | -1.88
3 | AAUAGGUGUAAGUCCGUGC against NR5A2 | -2.54
4 | AACUGAACAUUUAUAGAGC against MTERF2 | 1.28
5 | AAUGGUAUCAUUCACCUUG against RPS4X | 1.54
6 | UUCUUUGCCCGCUUGAGCU against CCDC86 | -0.859
7 | UUUCCUCUAGGAAGCAUCU against TRIM17 | 0.172
8 | UGAGUGUAGAGCAGCCACU against NEU2 | -2.8
9 | UGUUCUAUUUCACUUACUC against ZBTB26 | -0.568
10 | UUCUGGAGUAGCAAGCUAC against POLR2D | -2.24
11 | UGAUGGUAGAGUUCCAGUG against MYBL2 | -0.637
12 | UUUGUUCAUCACGAAAGUC against SDHAF3 | -0.383
13 | AAUGCUCCAAGACUGGAGG against PTCRA | -1.44
14 | UUCUAAGAAAGCGAGCUGC against EID2B | -0.614
15 | UUCUUGUUGGAUAAUGCUG against RFX8 | 0.126
16 | UUCAGGUGGACGAACAGCG against ADAMTS8 | -0.634
17 | UUUCGCAGUUGUAAGACCG against CROCCP3 | 0.0641
18 | AUGUGGAUCAGAAGUAUCA against OR2T10 | 0.476
19 | ACUGGAGAUAGUGCUGUUG against SUN2 | -4.61
20 | UUUGAGUCCUCAUGGGUGG against GTF3C4 | 1.63
21 | UUUCUUCAAGGCAGUUUGC against SRGN | -1.36
22 | UUUGUUCCAGGGAUGUACU against CYCS | 0.577

Row | Sequence | seed-corrected z-score
23 | UCAGAGACCAGCUGUUUCU against IGSF23 | -0.0662
24 | UUACUAACAUCUUCUCGUC against PKN2 | 0.115
25 | UACAAUAAAAGAAGCAUCU against PIGY | 0.157
26 | CAUGGUCUCAGUCAGCAUG against CBY3 | -2.21
27 | UGAGCUACCAUAUGCUUCA against RBMY1F | -0.266
28 | UUAUCUGCUUUAGAUUUGC against PYROXD1 | -0.293
29 | UACAUAGCAAACAUGACCG against ATL2 | -0.859
30 | AGUCGAAUAACAUAUAUCC against NBPF14 | -2.13
31 | AUCUGCAUAAACUCCACGC against SCGN | -2.24
32 | UUAAAUGUAAGCAGGUUUC against CYTL1 | 0.276
33 | UCGUGCUACACCAUGAGUC against CTTNBP2 | 0.0923
34 | AACGUAGAAAAGCAUAUCG against DENND5B | -0.0535
35 | UUCCUUUCCACUGCCGUGU against CHRAC1 | 0.0577
36 | UUAGCAUGAUGAUCAAGGC against LIN28B | 0.22
37 | UCUUUAGGAAUGUAAAGCC against SKIV2L2 | 0.824
38 | UACCUCAUAGGAUAACACC against MPP4 | 0.19
39 | UUAUUGUUCUUUCGGAUCC against SELP | 0.564
40 | UCAAUGACAGCUAAUAGCC against ARL13A | -1.36
41 | UAGGUUAUGAAAUUAAUCA against MAP6D1 | -2.45
42 | UCUAGGGUCACUGUGACGG against RGS9BP | -0.834
43 | ACAUGGCUGAUUAAUGUGG against ZNF890P | -0.143
44 | AAACGGUCCAGGUAAUUCA against CCND2 | -1.57

Row | Sequence | seed-corrected z-score
45 | UUCCUGCUUGCCUCUAUGG against USP17L9P | -0.281
46 | UUCGAUGAAAUGAUUUUCC against ZNF418 | 0.719
47 | UCAUCAUCAAUCACGGACG against BAP1 | -2.03
48 | UUUGGGUCCUCGAUCACCC against COL8A1 | -1.06
49 | UCUCUUUUAGGUGGUUUGG against RNPS1P1 | -2.12
50 | UCAGGGCAAAGUGGGAUGA against OXER1 | -2.06
51 | UAGGAAAUCAUCUCCCUCC against TMEM169 | -3.9
52 | UGCUUAGCUUCUUUAACCC against PLIN2 | 0.638
53 | AGAAGUUUUUGCUCUGUCC against DYRK4 | 0.321
54 | AUUCUUACCACAACUAUCC against SRP14 | -0.807
55 | UAAGAUUGGAGAGAUUGCC against SLC10A4 | 0.287
56 | UCAAGUGUAUCAGUUUUCG against KSR2 | 0.704
57 | UAUGGUUAGAAGAUAUCCC against IDS | 1.1
58 | ACCGUGUUCAGAUAGCCUG against RACK1 | -1.01
59 | AUAUUUGCAACCUGCAUUC against SPG7 | -0.324
60 | UUGUGGGUGGUGAAGAGGC against EPOR | 0.293
61 | AAAACUUCACCUUAUACUC against SDF4 | -0.483
62 | UUAGGGACGAUGUCCACGG against RSPH6A | -0.977
63 | AAAACGACUCUUCAUACUG against CLRN2 | -1.29
64 | UUAGUCUUCCCGGAUUGCC against ADAR | 0.696
65 | UUAUAACCACUGACUCUCC against MIPEPP3 | 0.124
66 | UUCCAUAAAGAGUUCUGCC against ZNF280C | 0.576

Row | Sequence | seed-corrected z-score
67 | UUGAGUAUUCCGCUCGGGC against EDAR | -0.0352
68 | AUUUGGACCAGUAUGCUUC against HNRNPH1 | -2.98
69 | UUUGAUGCCGUCAUCAUCC against TMEM106C | 0.22
70 | UUCCAGCCCAUGAGAACCC against DKK2 | 0.436
71 | UCCAUUACAAUCGACCUUU against PROK2 | -0.664
72 | UUGACGUGCAUGAAGGACC against DUSP3 | -0.254
73 | UUUCUUCCCAUGAUCUUUC against RALBP1 | 0.057
74 | AGCUAUAUUAUUCACAGCC against BTF3L4 | -0.0759
75 | UAAUGGGCACGAAUGACGG against ST8SIA3 | 0.274
76 | UGGUCUGCAAAGGUAAUGC against PLRG1 | 0.251
77 | UAGGAUUACAGCAAUCAUC against 11-Mar | 0.0159
78 | AGUGGGUAGAUUCCAUUCC against NRBP2 | -2.82
79 | UACAUUGUGAGAUCCCUGG against C17orf78 | -2.15
80 | AAUGUUCCUAUUUAUUUCG against RNF214 | -0.629
81 | UUCUUAUUGAGUUUCAGCC against MSN | 0.564
82 | UGUAGUAUCUGAGUCAACC against CENPE | -2.96
83 | UGUGGAUUUUGGAUGCAGC against XKR5 | -0.21
84 | UCAAUAACCAUGAAGAUGC against FAM162A | 0.76
85 | UUCAUGUCGAUAACUGUGG against KCNJ15 | -0.324
